PMC4631838

What was measured:
Assay in all cases: cross-link between two proteins; cross-linking mass spectrometry
[1] = molecular target: DNA-directed RNA polymerase II subunit RPB11 (UniProt P38902)
[2] = molecular target: DNA-directed RNA polymerase II subunit RPB9 (UniProt P27999)
[3] = molecular target: DNA-directed RNA polymerases I, II, and III subunit RPABC1 (UniProt P20434)
[4] = molecular target: DNA-directed RNA polymerases I, II, and III subunit RPABC2 (UniProt P20435)
[5] = molecular target: DNA-directed RNA polymerases I, II, and III subunit RPABC3 (UniProt P20436)
[6] = molecular target: DNA-directed RNA polymerase II subunit RPB3 (UniProt P16370)
[7] = molecular target: DNA-directed RNA polymerase II subunit RPB7 (UniProt P34087)
Chain of DNA-directed RNA polymerase II subunit RPB7 (P34087 whole entry): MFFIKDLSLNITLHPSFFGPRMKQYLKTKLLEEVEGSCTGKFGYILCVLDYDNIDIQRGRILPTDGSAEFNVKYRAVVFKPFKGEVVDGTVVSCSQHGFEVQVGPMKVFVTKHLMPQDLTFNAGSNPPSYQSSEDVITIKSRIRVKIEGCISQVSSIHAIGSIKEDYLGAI

Chain of DNA-directed RNA polymerase II subunit RPB1, P04050 (P04050 whole entry): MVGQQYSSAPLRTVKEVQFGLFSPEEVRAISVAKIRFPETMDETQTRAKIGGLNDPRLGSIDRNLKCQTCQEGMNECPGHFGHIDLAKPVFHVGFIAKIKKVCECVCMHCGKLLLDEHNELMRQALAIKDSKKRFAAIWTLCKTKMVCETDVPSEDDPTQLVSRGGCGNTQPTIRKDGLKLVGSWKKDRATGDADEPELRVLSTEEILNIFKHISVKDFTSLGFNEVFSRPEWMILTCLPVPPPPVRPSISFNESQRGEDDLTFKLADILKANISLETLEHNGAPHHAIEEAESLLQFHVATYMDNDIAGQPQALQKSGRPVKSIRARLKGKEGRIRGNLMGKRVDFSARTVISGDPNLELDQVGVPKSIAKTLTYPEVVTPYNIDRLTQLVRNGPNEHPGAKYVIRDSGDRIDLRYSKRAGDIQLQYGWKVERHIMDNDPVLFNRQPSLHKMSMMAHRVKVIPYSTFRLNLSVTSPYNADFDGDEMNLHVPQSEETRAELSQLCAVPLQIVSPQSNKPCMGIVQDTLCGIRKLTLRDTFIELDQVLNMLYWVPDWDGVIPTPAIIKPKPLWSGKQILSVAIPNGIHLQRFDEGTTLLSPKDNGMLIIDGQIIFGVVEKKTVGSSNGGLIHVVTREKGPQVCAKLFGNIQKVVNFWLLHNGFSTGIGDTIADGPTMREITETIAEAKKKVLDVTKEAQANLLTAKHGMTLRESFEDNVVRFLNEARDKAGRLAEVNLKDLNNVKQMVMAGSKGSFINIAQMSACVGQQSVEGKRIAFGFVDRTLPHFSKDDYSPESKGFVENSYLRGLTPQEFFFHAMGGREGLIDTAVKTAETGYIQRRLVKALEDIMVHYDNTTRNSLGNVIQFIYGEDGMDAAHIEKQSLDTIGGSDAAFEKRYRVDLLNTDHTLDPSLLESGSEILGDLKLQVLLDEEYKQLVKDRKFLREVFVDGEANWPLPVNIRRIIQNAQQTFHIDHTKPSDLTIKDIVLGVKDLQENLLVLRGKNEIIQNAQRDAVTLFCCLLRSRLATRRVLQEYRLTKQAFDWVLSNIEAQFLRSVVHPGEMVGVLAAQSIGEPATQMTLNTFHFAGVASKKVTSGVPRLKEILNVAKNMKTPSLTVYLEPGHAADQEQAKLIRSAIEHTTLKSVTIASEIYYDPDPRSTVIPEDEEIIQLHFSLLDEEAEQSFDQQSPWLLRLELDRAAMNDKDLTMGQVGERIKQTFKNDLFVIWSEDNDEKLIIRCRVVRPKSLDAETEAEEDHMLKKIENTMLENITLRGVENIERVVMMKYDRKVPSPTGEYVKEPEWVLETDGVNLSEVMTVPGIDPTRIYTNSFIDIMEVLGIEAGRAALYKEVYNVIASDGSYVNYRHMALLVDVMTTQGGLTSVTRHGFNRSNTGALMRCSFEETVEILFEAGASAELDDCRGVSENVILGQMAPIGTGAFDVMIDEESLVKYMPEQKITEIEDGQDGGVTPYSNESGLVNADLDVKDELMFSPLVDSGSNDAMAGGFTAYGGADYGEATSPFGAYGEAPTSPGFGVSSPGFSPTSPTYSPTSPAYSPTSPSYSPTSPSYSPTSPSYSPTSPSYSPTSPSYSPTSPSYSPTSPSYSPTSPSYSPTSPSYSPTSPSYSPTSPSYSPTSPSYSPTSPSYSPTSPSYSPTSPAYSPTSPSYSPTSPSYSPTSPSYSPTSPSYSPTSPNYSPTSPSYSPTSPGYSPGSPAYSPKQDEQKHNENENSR
Chain of DNA-directed RNA polymerases I, II, and III subunit RPABC2 (P20435 whole entry): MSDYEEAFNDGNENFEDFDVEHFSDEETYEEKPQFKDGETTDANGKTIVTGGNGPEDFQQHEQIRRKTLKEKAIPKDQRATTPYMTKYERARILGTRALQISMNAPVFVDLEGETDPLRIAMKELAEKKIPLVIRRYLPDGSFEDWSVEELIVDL
Chain of DNA-directed RNA polymerases I, II, and III subunit RPABC3 (P20436 whole entry): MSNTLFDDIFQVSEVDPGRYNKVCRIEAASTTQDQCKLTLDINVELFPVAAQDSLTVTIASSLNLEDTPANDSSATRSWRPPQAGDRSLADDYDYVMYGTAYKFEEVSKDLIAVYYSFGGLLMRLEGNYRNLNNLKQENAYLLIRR
Chain of DNA-directed RNA polymerase II subunit RPB2, P08518 (P08518 whole entry): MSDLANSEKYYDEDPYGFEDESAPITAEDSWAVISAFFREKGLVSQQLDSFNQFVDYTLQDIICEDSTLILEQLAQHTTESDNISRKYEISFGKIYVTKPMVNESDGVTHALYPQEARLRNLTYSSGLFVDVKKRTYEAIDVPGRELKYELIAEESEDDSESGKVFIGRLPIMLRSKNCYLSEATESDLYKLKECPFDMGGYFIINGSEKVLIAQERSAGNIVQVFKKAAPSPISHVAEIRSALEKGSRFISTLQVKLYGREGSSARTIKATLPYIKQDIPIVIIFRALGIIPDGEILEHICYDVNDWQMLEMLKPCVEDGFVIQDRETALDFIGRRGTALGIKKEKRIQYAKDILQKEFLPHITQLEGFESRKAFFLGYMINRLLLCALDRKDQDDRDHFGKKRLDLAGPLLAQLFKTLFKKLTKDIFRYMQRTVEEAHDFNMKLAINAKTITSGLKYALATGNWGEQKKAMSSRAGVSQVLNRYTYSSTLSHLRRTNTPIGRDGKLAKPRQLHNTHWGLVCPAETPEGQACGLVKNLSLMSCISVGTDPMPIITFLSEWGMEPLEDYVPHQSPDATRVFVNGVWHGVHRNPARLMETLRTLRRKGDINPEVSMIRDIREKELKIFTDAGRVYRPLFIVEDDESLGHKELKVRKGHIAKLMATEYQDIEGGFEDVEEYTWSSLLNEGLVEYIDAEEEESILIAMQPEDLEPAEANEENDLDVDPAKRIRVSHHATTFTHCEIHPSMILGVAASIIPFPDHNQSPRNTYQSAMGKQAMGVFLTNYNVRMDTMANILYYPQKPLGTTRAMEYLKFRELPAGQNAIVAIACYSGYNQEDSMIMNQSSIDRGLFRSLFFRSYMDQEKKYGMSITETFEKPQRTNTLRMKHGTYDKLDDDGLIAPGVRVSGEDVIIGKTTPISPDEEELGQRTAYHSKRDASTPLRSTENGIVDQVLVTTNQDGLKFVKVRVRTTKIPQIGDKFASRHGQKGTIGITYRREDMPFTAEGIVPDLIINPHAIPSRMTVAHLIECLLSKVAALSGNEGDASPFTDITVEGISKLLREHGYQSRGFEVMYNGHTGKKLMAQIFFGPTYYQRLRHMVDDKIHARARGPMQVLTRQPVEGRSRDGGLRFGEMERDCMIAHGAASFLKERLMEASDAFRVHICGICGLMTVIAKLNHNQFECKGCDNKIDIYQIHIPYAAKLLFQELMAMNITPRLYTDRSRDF
Chain of DNA-directed RNA polymerase II subunit RPB9 (P27999 whole entry): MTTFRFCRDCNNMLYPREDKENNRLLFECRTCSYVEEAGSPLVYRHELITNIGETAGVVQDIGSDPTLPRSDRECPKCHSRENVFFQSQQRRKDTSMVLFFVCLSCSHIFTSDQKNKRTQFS
Chain of DNA-directed RNA polymerase II subunit RPB3 (P16370 whole entry): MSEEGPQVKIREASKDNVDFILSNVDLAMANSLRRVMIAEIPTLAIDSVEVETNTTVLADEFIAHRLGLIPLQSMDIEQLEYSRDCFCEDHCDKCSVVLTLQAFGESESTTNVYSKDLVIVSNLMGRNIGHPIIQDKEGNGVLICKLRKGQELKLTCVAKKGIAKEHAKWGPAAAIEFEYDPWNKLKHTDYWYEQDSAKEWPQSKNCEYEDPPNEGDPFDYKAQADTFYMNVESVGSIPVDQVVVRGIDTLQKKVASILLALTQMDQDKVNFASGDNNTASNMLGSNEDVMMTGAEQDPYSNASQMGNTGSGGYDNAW
Chain of DNA-directed RNA polymerase II subunit RPB11 (P38902 whole entry): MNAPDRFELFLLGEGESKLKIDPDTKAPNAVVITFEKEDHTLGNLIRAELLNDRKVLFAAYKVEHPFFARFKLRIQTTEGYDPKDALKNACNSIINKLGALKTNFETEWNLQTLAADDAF
Chain of DNA-directed RNA polymerases I, II, and III subunit RPABC1 (P20434 whole entry): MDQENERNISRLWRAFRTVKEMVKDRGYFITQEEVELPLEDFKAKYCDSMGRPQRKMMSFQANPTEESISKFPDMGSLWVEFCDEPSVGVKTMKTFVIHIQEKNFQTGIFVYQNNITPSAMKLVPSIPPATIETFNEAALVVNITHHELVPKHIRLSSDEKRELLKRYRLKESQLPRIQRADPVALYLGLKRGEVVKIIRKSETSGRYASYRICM

With “DNA-directed RNA polymerase II subunit RPB1, P04050” the “listed as a hit” value [1] was “yes”, the “listed as a hit” value [2] was “yes” and the “listed as a hit” value [3] was “yes”. For the same substance, the “listed as a hit” value [4] was “yes” and the “listed as a hit” value [5] was “yes”.
With “DNA-directed RNA polymerase II subunit RPB2, P08518” the “listed as a hit” value [6] was “yes”.
In the case of “DNA-directed RNA polymerases I, II, and III subunit RPABC1, P20434”, the “listed as a hit” value [4] is reported as “yes”.
“DNA-directed RNA polymerase II subunit RPB4, P20433” was tested, and the “listed as a hit” value [7] was “yes”.
